Data on 40 molecules can be found in PubChem BioAssay (NCATS).

This test can be described thus: High-throughput drug toxicity screening in the BPDCN cell line Gen2.2 (AID 1224824). The following applies: Gen2.2 BPDCN cells; at 45.8 µM (top of the series) unless noted. The text has this:
Blastic plasmacytoid dendritic cell neoplasm (BPDCN) is a rare, aggressive and largely incurable hematologic malignancy originating from plasmacytoid dendritic cells (pDCs). Although an initial response to chemotherapy is common, BPDCN prognosis is extremely poor and most patients relapse with drug-resistant disease leading to a median overall survival of ~1 year after diagnosis. To explore novel potential therapeutic strategies in BPDCN, we performed a high-throughput drug toxicity screening in BPDCN cell liens, using of a library of 1,912 small molecules, enriched for compounds that are either approved or in early stages of development for cancer therapy.
A total of 500 exponentially growing Gen2.2 cells were seeded per well in 5 uL of media (RPMI + Glutamine, without phenol red plus10% FBS and 1X Pen/Strep) into 1536-well solid white high base tissue culture treated Greiner One Bio Plates (789173-F), using a multidrop combi dispenser and a small sterile cassette. Compounds and controls totaling 23nL per well (negative control DMSO and positive control 9.2 uM Bortezomib-final) were immediately added to the plates using a 1536 head pin tool from Kalypsys. The plates were then covered with stainless steel gasket lids from Kalypsys and incubated for 48 hours at 37C under 95% relative humidity with 5% CO2. After 48 hours, the plates were removed and allowed to reach room temperature before 3 uL of Cell Titer Glo reagent (Promega) were added using an Aurora Flying Reagent Dispenser Bioraptor. The plates were then spun at 1000 rpms to remove bubbles and incubated for 15 minutes at room temperature before reading on a ViewLux using a luminescent filter with a 10 second exposure. The relative luciferase units were used to calculated percent activity using DMSO as 100% and Bortezomib as 0%.
In the case of `CN1CCC(=C2c3ccccc3C=Cc3ccccc32)CC1`, the cell viability, % of control (lower = more cytotoxic) stood at 106%. For `CCCCc1oc2ccccc2c1C(=O)c1cc(I)c(OCCN(CC)CC)c(I)c1` the value was 84.7%. Consider `CN1CCN(CCCN2c3ccccc3Sc3ccc(Cl)cc32)CC1`, for which the cell viability, % of control (lower = more cytotoxic) was determined as 107%.

Turning to `CCCNCC(O)COc1ccccc1C(=O)CCc1ccccc1` (stereo not given), the cell viability, % of control (lower = more cytotoxic) turned out to be 6.23%. For `COc1cc2nc(N3CCN(C(=O)c4ccco4)CC3)nc(N)c2cc1OC`, the cell viability, % of control (lower = more cytotoxic) came to 8.89%. For `CC1COc2c(N3CCN(C)CC3)c(F)cc3c(=O)c(C(=O)O)cn1c23` (stereo not given) the value was 147%. As for `OCCN(CCO)c1nc(N2CCCCC2)c2nc(N(CCO)CCO)nc(N3CCCCC3)c2n1`, the figure is 130%. For `COc1ccccc1OCC(O)CN1CCN(CC(=O)Nc2c(C)cccc2C)CC1` (stereo not given) the value was 126%. For `NC(=O)OCC(COC(N)=O)c1ccccc1`, the cell viability, % of control (lower = more cytotoxic) was determined as 156%. For `C[C@H]1c2cccc(O)c2C(O)=C2C(=O)[C@]3(O)C(O)=C(C(N)=O)C(=O)[C@@H](N(C)C)[C@@H]3[C@@H](O)[C@@H]21` the value was 12.3%; for `COc1ccc2c(c1)c(CC(=O)O)c(C)n2C(=O)c1ccc(Cl)cc1`, 127%. For the molecule `Nc1nnc(-c2cccc(Cl)c2Cl)c(N)n1`, the cell viability, % of control (lower = more cytotoxic) was determined as 86.5%. Turning to `CCOC(=O)Nc1ccc(NCc2ccc(F)cc2)nc1N`, the cell viability, % of control (lower = more cytotoxic) was determined as 166%. As for `O=C(C1CCCCC1)N1CC(=O)N2CCc3ccccc3C2C1` (stereo not given), the figure is 246%. For `Clc1ccc2nsnc2c1NC1=NCCN1` the value was 64.1%; for `Cc1cn([C@H]2C[C@H](N=[N+]=[N-])[C@@H](CO)O2)c(=O)[nH]c1=O`, 59.6%; for `CCC1(c2ccccc2)C(=O)NCNC1=O`, 15.1%.

For the molecule `Nc1nc2c(ncn2COC(CO)CO)c(=O)[nH]1`, the cell viability, % of control (lower = more cytotoxic) worked out at 5.03%. For `CN(Cc1cnc2nc(N)nc(N)c2n1)c1ccc(C(=O)N[C@@H](CCC(=O)O)C(=O)O)cc1` the value was 70%; for `CS(=O)(=O)CCNCc1ccc(-c2ccc3ncnc(Nc4ccc(OCc5cccc(F)c5)c(Cl)c4)c3c2)o1`, 4.7%. Regarding `COc1nc(C)nc(Cl)c1NC1=NCCN1`, the cell viability, % of control (lower = more cytotoxic) turned out to be 136%. For `COC(=O)Nc1nc2ccc(C(=O)c3cccs3)cc2[nH]1` the value was 19.7%.

With `CC(C)C(=O)Nc1ccc([N+](=O)[O-])c(C(F)(F)F)c1`, the cell viability, % of control (lower = more cytotoxic) was 58%. For `Cc1ccccc1N1C(=O)c2cc(S(N)(=O)=O)c(Cl)cc2NC1C` (stereo not given) the value was 73.5%; for `CC(C)NCC(O)COc1ccc(CCOCC2CC2)cc1` (stereo not given), 88.1%; for `CC[C@@]1(O)C(=O)OCc2c1cc1n(c2=O)Cc2cc3c(CN(C)C)c(O)ccc3nc2-1`, 14.6%.

On to `NCCS(=O)(=O)O`, for which the cell viability, % of control (lower = more cytotoxic) turned out to be 573%. For `CN(C)C(=O)C(CCN1CCC(O)(c2ccc(Cl)cc2)CC1)(c1ccccc1)c1ccccc1` the value was 71%; for `CCN1CCCC1CNC(=O)c1cc(S(=O)(=O)CC)c(N)cc1OC` (stereo not given), 143%. As for `CN(C)C(=N)N=C(N)N`, the figure is 165%; as for `Cc1cnc(C(=O)NCCc2ccc(S(=O)(=O)NC(=O)NC3CCCCC3)cc2)cn1`, 112%. As for `CCOC(=O)c1ncn2c1CN(C)C(=O)c1cc(F)ccc1-2`, the figure is 100%; as for `CC#C[C@]1(O)CC[C@H]2[C@@H]3CCC4=CC(=O)CCC4=C3[C@@H](c3ccc(N(C)C)cc3)C[C@@]21C`, 6.18%.

With `Cc1cc(C(C)(C)C)cc(C)c1CC1=NCCN1`, the cell viability, % of control (lower = more cytotoxic) came to 20.6%.

Take `CC(C)(C)C(=O)Oc1ccc(S(=O)(=O)Nc2ccccc2C(=O)NCC(=O)O)cc1`: the cell viability, % of control (lower = more cytotoxic) came out at 103%. For `C[C@@H]1CC(=O)NN=C1c1ccc(NN=C(C#N)C#N)cc1` the value was 7.71%; for `CC12CC3CC(C)(C1)CC(N)(C3)C2`, 26.5%. For `O=C(Nc1ccc([N+](=O)[O-])cc1Cl)c1cc(Cl)ccc1O` the value was 10.1%; for `O=C1c2c(O)ccc(O)c2C(=O)c2c(NCCNCCO)ccc(NCCNCCO)c21`, 6.11%.

With `COc1cc2nc(N(C)CCCNC(=O)C3CCCO3)nc(N)c2cc1OC` (stereo not given), the cell viability, % of control (lower = more cytotoxic) is 230%.
